Data on 67 molecules can be found in PubChem BioAssay AID2242 (National Center for Advancing Translational Sciences (NCATS), 2010).

Out of some 200,000 compounds screened, about 720 (0.36%) were called active. About 8% were inconclusive and are not listed. Calls follow the shape of the dose curve; as a rule, active = well fitted activation curve with a large enough effect; inconclusive = small, poorly fitted or top-dose-only effect, or effect the other way, or another doubt; inactive = flat fitted curve, though single readings scatter. Some of the results follow.
Potency is read from the fitted curve at half-maximal effect.

The assay concerns the target Lysosomal alpha-glucosidase (Homo sapiens) (UniProt P10253). Put plainly: qHTS Assay for Activators of Human alpha-Glucosidase as a Potential Chaperone Treatment of Pompe Disease. Also: nearly all actives have a fitted effect of over 80% in size. To be noted: purified enzyme, 4-MU-alpha-glucoside fluorescence, 20 min; series mostly up to 76.9 µM. The method in brief:
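Compounds titrated up to 77 uM against 4 nM enzyme and 400 uM methylumbelliferyl substrate at room temperature, 20 min, pH 5.0. Basic stop, then 4-methylumbelliferone fluorescence (365/440 nm) normalized to no-enzyme and enzyme controls; Hill-equation AC50.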
A general note: qHTS replaces the single test concentration by a dilution series.
As to `COC(=O)c1ccc(-c2ncc(-c3cccc4ccccc34)o2)cc1`, the Potency is 28.2 µM (active). To `Cc1cc(-c2ccc(C(=O)O)s2)cnc1N` belongs 28.2 µM (active); to `O=C(COC(=O)c1ccccc1Nc1ccccc1)NCc1ccccc1Cl`, 28.2 µM (active); to `CCCCNS(=O)(=O)c1ccc2nc(-c3cccs3)cc(C(=O)NCC(OC)OC)c2c1`, 25.1 µM (active). To `COc1cc2cc(C(N)=O)c(N)nc2cc1OC` belongs 35.5 µM (active); to `COc1ccccc1N1CCN(C(=O)c2c(-c3ccccc3)noc2C)CC1`, 35.5 µM (active). To `CCNC(=O)/C(C#N)=C/c1c(N2CCOCC2)nc2ccccn2c1=O` belongs 28.2 µM (active); to `O=c1cc(CN2CCN(S(=O)(=O)/C=C/c3ccccc3)CC2)c2ccc(O)cc2o1`, 35.5 µM (active). Regarding `O=c1cc(CN2CCN(S(=O)(=O)c3ccc4c(c3)OCCO4)CC2)c2ccc(O)cc2o1`, the Potency was 28.2 µM (active). To `O=c1[nH]c(=O)c2nc(-c3ccc(Cl)cc3)cnc2[nH]1` belongs 28.2 µM (active); to `c1ccc(CN2c3ccccc3-c3nc4ccccc4n3C2c2ccccn2)cc1` (configuration not stated), 28.2 µM (active). To `CCN1c2ccccc2-c2nc3ccccc3n2C1c1ccccn1` (configuration not stated) belongs 31.6 µM (active); to `COCC(=O)Nc1ccc(-c2cn3cccnc3n2)cc1`, 35.5 µM (active). As for `CCOCC(=O)Nc1cc(-c2cn3cccnc3n2)ccc1C`, the Potency is 35.5 µM (active). For the molecule `CC(=O)Nc1ccc(-c2cn3cccnc3n2)cc1`, the Potency was 28.2 µM (active). `CCOCC(=O)Nc1ccc(-c2cn3cccnc3n2)cc1`: the Potency was 35.5 µM (active). As to `CCCCCC(=O)Nc1ccc(-c2cn3cccnc3n2)cc1`, the Potency was 35.5 µM (active). Turning to `Cc1onc(-c2ccccc2Cl)c1C(=O)Nc1cccc(-c2nc3ncccn3c2C)c1`, the Potency was 35.5 µM (active). Turning to `Cc1onc(-c2ccccc2Cl)c1C(=O)Nc1ccc(-c2cn3cccnc3n2)cc1`, the Potency is 35.5 µM (active). Regarding `CC(C)(O[C@@H]1O[C@H](CO)[C@@H](O)[C@H](O)[C@H]1O)[C@H]1Cc2cc3ccc(=O)oc3cc2O1`, the Potency was 35.5 µM (active). To `O=C(Oc1ccc2c3c(c(=O)oc2c1)CCC3)c1ccco1` belongs 35.5 µM (active); to `O=C(Oc1ccc2c3c(c(=O)oc2c1)CCCC3)c1ccco1`, 35.5 µM (active). For the molecule `O=C(Oc1cc2oc(=O)c3c(c2cc1Cl)CCCC3)c1ccco1`, the Potency was 10 µM (active). Turning to `CC(C)c1cc(NCC2CCCO2)n2c(nc3ccccc32)c1C#N` (configuration not stated), the Potency was 35.5 µM (active). With `CCCc1cc(NCC2CCCO2)n2c(nc3ccccc32)c1C#N` (configuration not stated), the Potency is 35.5 µM (active). In the case of `CCN1CCN(CCCNC(=O)c2cc3cc4ccc(OC)cc4nc3o2)CC1`, the Potency is 35.5 µM (active). `COc1ccc2cc3cc(C(=O)NCCCN4CCOCC4)oc3nc2c1`: the Potency is 35.5 µM (active). For `CCCSc1nc2sc3c(c2c(=O)[nH]1)CCN(Cc1ccccc1)C3`, the Potency was 31.6 µM (active). For the molecule `COC(=O)c1ccncc1N`, the Potency was 35.5 µM (active). To `COC(=O)c1sc2cnccc2c1N` belongs 35.5 µM (active); to `COC(=O)c1sc2ccccc2c1N`, 39.8 µM (active). To `Cc1ccc(S(=O)(=O)c2c(N)n(CCCO)c3nc4ccccc4nc23)cc1` belongs 35.5 µM (active); to `Cc1ccc(S(=O)(=O)c2c(N)n(CC3CCOC3)c3nc4ccccc4nc23)cc1` (configuration not stated), 35.5 µM (active). To `Cc1ccc(-n2c(N)c(S(=O)(=O)c3ccccc3)c3nc4ccccc4nc32)cc1` belongs 25.1 µM (active).

On to `Cc1cccc(S(=O)(=O)c2c(N)n(-c3ccccc3)c3nc4ccccc4nc23)c1`, for which the Potency is 35.5 µM (active). For `Cc1ccc(S(=O)(=O)c2c(N)n(C)c3nc4ccccc4nc23)cc1`, the Potency is 25.1 µM (active). Regarding `Nc1c(S(=O)(=O)c2ccccc2)c2nc3ccccc3nc2n1C1CC1`, the Potency was 28.2 µM (active). For `Nc1c(S(=O)(=O)c2ccccc2)c2nc3ccccc3nc2n1Cc1ccco1`, the Potency was 28.2 µM (active).

`Nc1c(S(=O)(=O)c2ccccc2)c2nc3ccccc3nc2n1CCN1CCOCC1`: the Potency is 39.8 µM (active). Take `Cc1cccn2c(=O)c3cc(C#N)c(=NC(=O)c4ccncc4)n(CCCOC(C)C)c3nc12`: the Potency is 35.5 µM (active). To `COCCCn1c(=NC(=O)c2ccncc2)c(C#N)cc2c(=O)n3cccc(C)c3nc21` belongs 35.5 µM (active); to `COCCCn1c(=NC(=O)c2ccccc2)c(C#N)cc2c(=O)n3cccc(C)c3nc21`, 39.8 µM (active); to `CCC1OC2(C)OC(=N)C1(C#N)C(C#N)(C#N)C2c1ccccc1` (configuration not stated), 35.5 µM (active). Regarding `CCC12OC(=N)C(C#N)(C1C)C(C#N)(C#N)C(c1ccccc1)O2` (configuration not stated), the Potency was 39.8 µM (active). For the molecule `CC(=O)Nc1ccc(S(=O)(=O)C(C#N)c2nc3ccccc3nc2NCCCO)cc1` (configuration not stated), the Potency was 31.6 µM (active).

On to `CC(=O)Nc1ccc(S(=O)(=O)C(C#N)c2nc3ccccc3nc2NCCO)cc1` (configuration not stated), for which the Potency is 35.5 µM (active). Regarding `Cc1ccc(S(=O)(=O)NC(C(=O)Oc2ccc3ccc(=O)oc3c2)c2ccccc2)cc1` (configuration not stated), the Potency is 35.5 µM (active). To `Cc1ccc(S(=O)(=O)NC(C(=O)Oc2cc3oc(=O)cc(C)c3cc2Cl)C(C)C)cc1` (configuration not stated) belongs 31.6 µM (active); to `Cc1ccc(S(=O)(=O)NC(C(=O)Oc2ccc3c(C)c(Cl)c(=O)oc3c2)c2ccccc2)cc1` (configuration not stated), 28.2 µM (active); to `CC(C)(C)OC(=O)NCCC(=O)Oc1ccc2ccc(=O)oc2c1`, 35.5 µM (active). To `O=C(Oc1ccc2ccc(=O)oc2c1)C1CCCCC1` belongs 35.5 µM (active); to `CC(NC(=O)OC(C)(C)C)C(=O)Oc1ccc2ccc(=O)oc2c1` (configuration not stated), 31.6 µM (active). To `Cc1c(CCC(=O)O)c(=O)oc2cc(O)ccc12` belongs 35.5 µM (active); to `CCOC(=O)CCc1c(C)c2ccc(O)cc2oc1=O`, 35.5 µM (active); to `Cc1ccccc1C(=O)N=c1c(C#N)cc2c(=O)n3cccc(C)c3nc2n1Cc1ccco1`, 35.5 µM (active). As to `Cc1cccc(C(=O)N=c2c(C#N)cc3c(=O)n4cccc(C)c4nc3n2Cc2ccco2)c1`, the Potency is 35.5 µM (active). Turning to `Fc1ccc(N2N=C(c3cccs3)CC2c2ccco2)c(F)c1` (configuration not stated), the Potency was 31.6 µM (active). With `Clc1ccc(N2N=C(c3cccs3)CC2c2ccco2)cc1` (configuration not stated), the Potency is 35.5 µM (active). In the case of `O=c1oc2ccccc2c2c1SC(C(F)(F)F)C2` (configuration not stated), the Potency was 31.6 µM (active). Consider `NS(=O)(=O)c1ccc(N2N=C(c3ccccc3)CC2c2ccccc2)cc1` (configuration not stated), for which the Potency is 31.6 µM (active). `NS(=O)(=O)c1ccc(N2N=C(c3ccc(Br)cc3)CC2c2ccc(F)cc2)cc1` (configuration not stated): the Potency was 31.6 µM (active).

As to `O=S(=O)(O)c1ccc(N2N=C(c3ccccc3)CC2c2ccccc2)cc1` (configuration not stated), the Potency is 35.5 µM (active). In the case of `COc1ccc(C2CC(c3ccccc3)=NN2c2ccc(Cl)c(C(=O)O)c2)cc1` (configuration not stated), the Potency was 28.2 µM (active).

Regarding `NS(=O)(=O)c1ccc(N2N=C(c3ccccc3)CC2c2cccc(F)c2)cc1` (configuration not stated), the Potency was 35.5 µM (active). As to `COc1ccc(C2CC(c3ccccc3)=NN2c2ccc(S(N)(=O)=O)cc2)cc1OC` (configuration not stated), the Potency is 31.6 µM (active). To `NS(=O)(=O)c1ccc(N2N=C(c3ccccc3)CC2c2ccc(F)cc2)cc1` (configuration not stated) belongs 31.6 µM (active); to `CCc1ccc(C2=NN(c3ccc(S(N)(=O)=O)cc3)C(c3ccc(F)cc3)C2)cc1` (configuration not stated), 31.6 µM (active).
